DT40 TDP1 no CPT: qHTS for Inhibitors of human tyrosyl-DNA phosphodiesterase 1 (TDP1): qHTS in cells in absence of CPT. DT40 Tdp1-/- hTDP1 cells, no CPT, ATP luminescence, 48 h. Potency, µM (top dose mostly 46.2 µM), for inactives: top-dose activity change, negative = growth inhibition, actives largely listed as inhibitors. 420,000 tested, 15% active; further: potency means the concentration at half of the fitted maximal effect; nearly all actives have a fitted effect of over 55% in size
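Growth of hTDP1-complemented DT40 Tdp1-knockout cells is measured by ATP luminescence after at least 48 hr compound exposure at 37 °C, with DMSO substituting for the 20 nM CPT used in the parallel screen.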
RORgamma inh: ROR gamma (mouse) transcription inhibition | P51450 | Drosophila S2 Gal4-RORgamma UAS-luciferase reporter, 20 h | Potency, µM (titrated, usually from 53.6 µM), inactives show at the top dose activity change, negative = inhibition, actives largely listed as inhibitors | 310,000 tested, 5.4% active; further: potency means the concentration at half of the fitted maximal effect; nearly all actives have a fitted effect of over 60% in size
Target sequence (P51450 whole entry, looked up, the tested form may be a part): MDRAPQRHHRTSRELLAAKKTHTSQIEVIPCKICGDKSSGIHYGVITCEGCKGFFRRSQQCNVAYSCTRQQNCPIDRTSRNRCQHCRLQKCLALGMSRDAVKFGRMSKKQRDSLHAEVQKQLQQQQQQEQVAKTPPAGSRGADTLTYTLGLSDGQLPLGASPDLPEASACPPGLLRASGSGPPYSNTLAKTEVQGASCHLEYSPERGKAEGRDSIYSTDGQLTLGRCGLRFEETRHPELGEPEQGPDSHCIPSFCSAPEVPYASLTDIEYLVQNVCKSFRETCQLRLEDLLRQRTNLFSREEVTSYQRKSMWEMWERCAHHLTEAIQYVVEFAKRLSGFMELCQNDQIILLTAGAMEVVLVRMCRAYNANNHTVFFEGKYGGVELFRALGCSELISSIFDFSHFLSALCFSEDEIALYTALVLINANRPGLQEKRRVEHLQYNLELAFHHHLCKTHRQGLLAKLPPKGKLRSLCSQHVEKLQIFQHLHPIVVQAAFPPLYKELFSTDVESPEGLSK
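Using a luciferase readout, inhibitors were identified by reduced reporter activity in Drosophila cells coexpressing a copper-inducible Gal4–ROR gamma fusion and UAS-driven Photinus luciferase, incubated 20 hr after 700 uM copper sulfate.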
LDHA inh: inhibitors of human lactate dehydrogenase A. P00338. purified LDHA, NADH/diaphorase-resazurin fluorescence; stronger effect = lower value. activity change, % (values are at about 110 or 230 µM). 480,000 tested, 0.15% active. AID 1347041; in the data active means activity change below about -30%; inconclusive means mostly about -25% to -30%;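 further: plate controls were DMSO wells for no effect and wells without enzyme for full effect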
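Enzyme activity of human lactate dehydrogenase 5 (2 nM; 0.06 mM NADH, 0.2 mM pyruvate, 5 min, RT) is measured via a resazurin/diaphorase fluorescence readout of residual NADH.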
Gal4-VP16 FLuc: inhibits Gal4-VP16 luciferase reporter, ROR gamma counter-screen | Drosophila S2 Gal4-VP16 UAS-luciferase, luminescence, 20 h | Potency, µM (titrated, usually from 53.6 µM), for the others: at the highest dose activity, negative = inhibition, most hits filed as inhibitors | 310,000 tested, 3.5% active | AID 2546;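 further: Gal4-VP16 expression switched on by copper sulfate through the metallothionein promoter; potency means the concentration at half of the fitted maximal effect; nearly all actives have a fitted effect of over 50% in size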
DT40 TDP1 CPT: growth inhibition of DT40 Tdp1-/-;hTDP1 cells with camptothecin (screen for TDP1 inhibitors). chicken DT40 Tdp1-/-;hTDP1 cells + 20 nM CPT, ATP luminescence, 48 h. Potency, µM (highest dose often 46.2 µM), for inactives: at the highest dose activity change, negative = growth inhibition, hits mostly inhibitors. 420,000 tested, 12% active; further: potency means the concentration at half of the fitted maximal effect; nearly all actives have a fitted effect of over 55% in size
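Chicken DT40 Tdp1-/- cells complemented with human TDP1, 400 cells/well, exposed to compounds plus 20 nM camptothecin for at least 48 h at 37 C; viability read as ATP content by CellTiter-Glo luminescence.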
IL1B secr inh: inflammasome signaling inhibition, IL-1 beta readout; THP-1 LPS/ATP IL-1B secretion, AlphaLISA, 16 h; stronger effect = lower value; activity change, % at 57.5 µM; AID 743279; 360,000 tested, 4.7% active; in the data active means activity change below about -50%; inconclusive means mostly about -30% to -49%
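Secreted IL-1B measured by AlphaLISA bead assay after 16 h compound exposure of THP-1 cells; compounds (final up to 57.5 uM) added 1 h before LPS (250 ng/mL) and ATP (1.25 mM) stimulation; lower signal means less secretion.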
Active calls of the source: *; u = inconclusive; x = no result given; [ ] = remark or other dose. Most compounds without a hit are left out; they make up all but 18% or so of the library. Unless noted, the call rests on the fitted dose curve; in most records, active means well fitted curve in the direction sought with a large enough effect; inconclusive means small, poorly fitted or top-dose-only effect, or another doubt; inactive means no such curve, though single readings can be large; an effect the other way counts as inactive or inconclusive. Unless noted, on the % scale 0 is the no-effect control and ±100 the full control effect.

SMILES	DT40 TDP1 no CPT	RORgamma inh	LDHA inh	Gal4-VP16 FLuc	DT40 TDP1 CPT	IL1B secr inh
COc1ccc(C2C(CC(=O)O)=C(O)C(=O)N2c2ccccc2)cc1 (stereo unspecified)	-5.2%	2.0%	-0.7	-10.4%	-6.0%	29.5
Cc1nc(P(=O)(c2ccccc2)c2ccccc2)c(N2CCOCC2)o1	0.5%	-8.0%	-5.1	4.6%	-10.7%	-18.9
CNC(=O)c1c(NC(=O)c2ccc(S(=O)(=O)N3CCCC3)cc2)sc2c1CCN(C(C)C)C2	x	-34.2%	x	-11.9%	x	x
Nc1nccnc1C(=O)NCc1ccnc(-n2cccn2)c1	x	x	9.2	x	x	x
CCOC(=O)c1cnc(-n2nc(C)cc2C)nc1NNc1cc(-c2ccccc2)nc(C)n1	x	0.0891µM*	x	0.1µM*	x	x
Oc1ccc(/C=N/Nc2ccc3ccccc3c2)c(O)c1	-11.9%	-37.1%	9.8	-4.7%	-6.1%	-14.2
COc1ccc(OC)c2sc(NC(=O)CCSc3ccccc3)nc12	-25.6%	-9.6%	-3.3	-11.8%	-34.7%	18.1
CC(C)(C)c1ccccc1NC(=O)COC(=O)c1ccc2ccccc2n1	x	x	8.4	x	x	x
CC(C)(C)C1CC=C2C(C#N)=C(N)C(C#N)(C#N)C(c3cccs3)C2C1 (stereo unspecified)	x	-2.3%	x	5.8%	x	x
O=S(=O)(c1cccs1)N1CCN(CCOc2ccc(Cl)cc2)CC1	u	x	-1.7	x	u	-59.1*
COc1ccc(-c2cc(C(=O)N3CCN(CC(=O)N(C)C)CC3)c3ccccc3n2)cc1	x	x	-0.4	x	x	x
CC1CCCCC1NC(=S)Nc1cccc(S(=O)(=O)N(C)C)c1 (stereo unspecified)	u	u	-16.8	4.8%[10 µM]	u	-10.8
COc1ccccc1CNC(=O)CCCCn1c(=O)c2ccccc2n(CC(=O)Nc2cccc(Cl)c2)c1=O	9.2µM*	x	-5.8	x	23.1µM*	x
CCN1C(=O)C(NC(=O)C(=O)NCc2ccco2)c2ccccc21 (stereo unspecified)	x	x	-2.7	x	x	x
CCCCc1nc2ccccc2n2c(-c3ccc(OC)cc3)c3c(=O)n(C)c(=O)n(C)c3c12	18.4µM*	x	-5.4	x	u	x
COc1ccccc1C(CNC(=O)C1CCN(S(=O)(=O)c2ccc3c(c2)CCC3)CC1)N(C)C (stereo unspecified)	x	x	-5.2	x	x	x
COc1cc(C(=O)NC2CCN(C)CC2)ccc1Nc1ncc2c(n1)N(Cc1ccccc1)CCC(=O)N2C	5.17µM*	x	1.4	x	3.66µM*	55.5
CC(=O)c1sc(NC(=O)c2cc(-c3ccccc3)nn2-c2ccccc2)nc1C	6.51µM*	-9.0%[10 µM]	-3.8	u	8.2µM*	-61.3*
CCc1nnc(NC(=O)CCC(=O)N2CCN(Cc3ccccc3)CC2)s1	-19.8%	5.5%	-5.0	-6.6%	-13.0%	23.4
CC(NC(=O)c1ccc2c(c1)NC(=O)CCS2)c1ccncc1 (stereo unspecified)	x	x	1.9	x	x	x
Cc1ccccc1-c1nc(P(=O)(c2ccccc2)c2ccccc2)c(N2CCOCC2)o1	u	6.2%	-3.0	5.2%	u	-66.6*
Cc1ccc(S(=O)(=O)N2CCOCC2)cc1C(=O)OCC(=O)N1CCc2ccccc2C1	23.1µM*	u	4.2	-15.8%	u	16.7
CCCCOc1ccc(CSCCN)cc1Cl	18.4µM*	1.26µM*	-3.5	2µM*	18.4µM*	-83.3*
COc1cc(OC)cc(C2Nc3ccccc3C(=O)N2C2CC2)c1 (stereo unspecified)	x	x	4.9	x	x	x
O=C(Nc1cccc2c1CCCC2)c1cc(Cl)nc(Cl)c1	x	x	6.3	x	x	x
SMILES	DT40 TDP1 no CPT	RORgamma inh	LDHA inh	Gal4-VP16 FLuc	DT40 TDP1 CPT	IL1B secr inh
Cc1cccc(CNc2ccnc(-c3ccccc3CN(C)C)n2)c1	7.31µM*	-30.9%	x	1.2%	13µM*	x
Brc1ccc2ncnc(NCc3ccco3)c2c1	18.4µM*	-31.7%	1.0	u	20.6µM*	-9.4
CC1(C)CC(=O)C2=C(C1)c1c(ccc3ccccc13)NC2c1ccc(C(=O)O)cc1 (stereo unspecified)	5.7%	0.0%	-14.6	0.6%	38.4%	22.6
CN(C)CCCNc1oc(-c2ccc(Cl)cc2)nc1S(=O)(=O)c1ccccc1	16.4µM*	x	0.2	x	14.6µM*	-7.8
Cc1cc(NC(=O)CCCS(=O)(=O)c2nc(-c3cccs3)cc(C(F)(F)F)n2)no1	2.59µM*	5.62µM*	-2.5	0.891µM*	2.59µM*	-69.5*
COc1ccc(/C=C(\NC(=O)c2ccc(OC)cc2)C(=O)OCCC(C)C)cc1	x	x	0.8	x	x	x
COc1cc(/C=N/NC(=O)c2cc(-c3ccccc3OC(C)C)nc3ccccc23)ccc1O	1.84µM*	u	0.3	-14.2%	u	3.2
Cc1ccccc1-n1cnnc1SCC(=O)Nc1ccc(S(=O)(=O)N2CCCCCC2)cc1	x	x	-1.2	x	x	x
Cc1ccc(C(C)C)c(OCC(O)CN(C)Cc2ccccc2)c1 (stereo unspecified)	u	25.5%	-4.9	-21.0%	23.1µM*	-85.2*
Cc1cc([N+](=O)[O-])nn1CCCC(=O)Nc1cc(Oc2ccc(F)cc2)cc([N+](=O)[O-])c1	u	26.0%	-10.4	-18.5%	u	u
COc1cc(C)cc(OC)c1OCc1ccc(C#N)cc1	x	x	-5.9	x	x	x
Cc1ccc(C(=O)NC2CC2)cc1NC(=O)NC1CCC(C)CC1 (stereo unspecified)	x	x	2.8	x	x	x
CCNC(=O)C1CCN(S(=O)(=O)c2c(C)nn(CC(=O)N3CCc4ccccc43)c2C)CC1	x	x	-2.2	x	x	x
COc1ccc(CN(C)C(=O)c2cccc(S(=O)(=O)N3CCc4ccccc43)c2)c(OC)c1	14.6µM*	x	0.5	x	20.6µM*	-21.7
COc1ccc(C2C=C(c3ccccc3)Nc3nc(NC(=O)/C=C/c4ccc(F)cc4)nn32)cc1 (stereo unspecified)	20.6µM*	x	-1.4	x	20.6µM*	x
COc1cccc(NC(=O)CN(C)C(=O)CSc2ncnc3scc(-c4ccccc4)c23)c1	x	x	2.1	x	x	x
C[C@@]12C(=O)OC(=O)[C@@]1(C)C1CCC2O1	-1.6%	14.1µM*	x	5.01µM*	-9.0%	x
CC1CCCC(NC(=O)COC(=O)c2cc(S(=O)(=O)N3CCCCC3)ccc2N2CCOCC2)C1C (stereo unspecified)	u	8.4%	2.5	-1.7%	-26.3%	2.4
COCCOC(=O)c1[nH]c2c(c1C)C(=O)CC(c1cc(OC)c(OC)c(OC)c1)C2 (stereo unspecified)	2.91µM*	u	-3.7	u	3.66µM*	-21.4
CCC1CCCCN1CCCNC(=O)Cn1ncc2c(C)n(Cc3ccccc3Cl)c(C)c2c1=O (stereo unspecified)	18.4µM*	0.4%	1.1	0.5%	18.4µM*	-10.8
Cc1c(B2OC(C)(C)C(C)(C)O2)cnn1C	x	x	0.4	x	x	x
COc1cccc(NC(=O)C(Cc2ccccc2)n2cccc2)c1 (stereo unspecified)	-23.3%	3.4%	-6.3	-3.5%	-21.0%	-73.0*
CC1CCCC(C)N1C(=O)Cn1cc(/C=C2/C(=O)Nc3ccccc32)c2ccccc21 (stereo unspecified)	20.6µM*	11.9%	-6.8	-1.2%	18.4µM*	-54.6*
Cc1cc(C)c2oc(=O)cc(CN3CCN(Cc4ccccc4)CC3)c2c1	u	33.7%	-1.3	1.8%	18.4µM*	5.1
Cc1cc(NCc2ccccn2)n2nc(C)c(-c3ccccc3Cl)c2n1	x	x	-5.0	x	x	x

Assay outcomes deposited in PubChem by National Center for Advancing Translational Sciences (NCATS).
